Assay results from the supplement of paper PMC6555819.

Tests used:
Assay in all cases: PBM binding z-score (relative to random genomic background probes); higher = stronger binding; sequences stand for … in GC…GCGATTGACAGCGTAGAATGAAGG
[1] = system: FXR:RXRa (NR concentration 270 nM, RXRa partner concentration 90 nM)
In short: (§1)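 Probes were double-stranded and carried 34-nt variable regions with direct-repeat seeds, single-nucleotide variants, half-site ablations and random human genomic background sequences, printed on custom Agilent 4×180K protein-binding microarrays. Arrays were incubated 1 h with ligand-free nuclear receptor dimers in PBS pH 7.4, 2% milk, 0.02% Triton X-100, 1 mM DTT, 0.2 mg/mL BSA and 0.4 mg/ml salmon testes DNA. Antibodies against each partner (one per run) detected binding, and scanned fluorescence was regression-normalized. Binding z-scores use the random background probes as reference.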

[2] = system: LXRa:RXRa (NR concentration 270 nM, RXRa partner concentration 90 nM)
In short: as §1

[3] = system: LXRa homodimer (NR concentration 270 nM)
In short: as §1

[4] = system: LXRb:RXRa (NR concentration 270 nM, RXRa partner concentration 90 nM)
In short: as §1

[5] = system: LXRb homodimer (NR concentration 270 nM)
In short: as §1

[6] = system: PPARa:RXRa (NR concentration 270 nM, RXRa partner concentration 90 nM)
In short: as §1

[7] = system: PPARg:RXRa (NR concentration 180 nM, RXRa partner concentration 90 nM)
In short: as §1

[8] = system: PPARg:RXRa 270nM:90nM, anti-RXR (NR concentration 270 nM, RXRa partner concentration 90 nM)
In short: as §1

[9] = system: PPARg:RXRa 30nM:10nM, anti-RXR (NR concentration 30 nM, RXRa partner concentration 10 nM)
In short: as §1

[10] = system: PPARg:RXRa 90nM:30nM, anti-RXR (NR concentration 90 nM, RXRa partner concentration 30 nM)
In short: as §1

[11] = system: PPARg:RXRa DBDmut IVT, anti-RXR (DBD mutation: RXRa K156A/R161A, NR concentration 270 nM, RXRa partner concentration 90 nM)
In short: as §1

[12] = system: PPARg:RXRa IVT, anti-PPARg (NR concentration 270 nM, RXRa partner concentration 90 nM)
In short: as §1

[13] = system: PPARg DBDmut:RXRa IVT, anti-PPARg (DBD mutation: PPARg1 K132A/R137A, NR concentration 270 nM, RXRa partner concentration 90 nM)
In short: as §1

[14] = system: PPARg DBDmut IVT, anti-PPARg (DBD mutation: PPARg1 K132A/R137A, NR concentration 270 nM)
In short: as §1

[15] = system: PPARg homodimer (NR concentration 180 nM)
In short: as §1

[16] = system: PXR:RXRa (NR concentration 270 nM, RXRa partner concentration 90 nM)
In short: as §1

[17] = system: PXR homodimer (NR concentration 270 nM)
In short: as §1

[18] = system: RARa:RXR (NR concentration 270 nM, RXRa partner concentration 90 nM)
In short: as §1

[19] = system: RARa homodimer (NR concentration 270 nM)
In short: as §1

[20] = system: RARb:RXRa (NR concentration 270 nM, RXRa partner concentration 90 nM)
In short: as §1

Row | Sequence | PBM binding z-score [1] | PBM binding z-score [2] | PBM binding z-score [3] | PBM binding z-score [4] | PBM binding z-score [5] | PBM binding z-score [6] | PBM binding z-score [7] | PBM binding z-score [8] | PBM binding z-score [9] | PBM binding z-score [10] | PBM binding z-score [11] | PBM binding z-score [12] | PBM binding z-score [13] | PBM binding z-score [14] | PBM binding z-score [15] | PBM binding z-score [16] | PBM binding z-score [17] | PBM binding z-score [18] | PBM binding z-score [19] | PBM binding z-score [20]
1 | GCTATCAGGCCATTTGGGTCACTCAATGACGGGC | 0.309 | 0.382 | -0.0509 | 0.286 | 0.109 | 1.73 | 0.893 | 0.805 | -0.227 | 0.276 | 2.06 | 2.59 | -0.109 | -0.362 | 0.448 | 1.01 | 0.354 | 1.2 | -0.0153 | 1.87
2 | ACTAGTTGGTCAGCTGAGCTCACACACAATTCGG | -0.29 | -0.363 | -0.563 | -0.541 | -0.142 | -0.497 | 0.575 | -0.784 | -0.476 | -0.673 | 0.771 | 0.632 | 0.319 | 0.574 | -0.1 | -0.455 | -0.49 | -0.357 | -0.333 | 0.363
3 | CCAGACAGGTGAGAAGGTAACACAGCCTCGATTA | 0.191 | 0.2 | 0.0952 | 0.413 | -0.0709 | 1.1 | 0.941 | 0.656 | 0.112 | 0.637 | 1 | 0.723 | -0.672 | -0.419 | 0.988 | -0.0224 | 0.73 | 0.409 | 0.978 | 0.799
4 | TTACCAAGGTAAAGGTCGTTGATCCCTCTGTAGA | 3.54 | 3.56 | 0.635 | 2.91 | -0.332 | 4.13 | 6.84 | 7.33 | 5.9 | 7.74 | 0.8 | 3.8 | 1.13 | 0.564 | 1.72 | 2.59 | 0.148 | 2.98 | -0.24 | 2.14
5 | CATACAGGGTCAGCTAGGGCAGAGTAGGGACGGC | 4.71 | 3.1 | -0.0929 | 2.23 | 0.47 | 4.21 | 3.23 | 3.05 | 0.549 | 1.75 | 1.09 | 2.7 | 1.4 | -0.307 | 2.1 | 2.54 | 0.343 | 3.11 | 0.618 | 4.28
6 | TTACCAAGGGGAAAGGTCGTTGATGCACGCCTTG | 1.39 | 1.85 | -0.0678 | 1.81 | -0.739 | 3.79 | 5.27 | 6.57 | 4.47 | 6.82 | 0.296 | 2.61 | 0.358 | 0.0839 | 1.27 | 2.44 | 0.149 | 2.73 | -0.553 | 1.77
7 | TTACCAAGGTGAGCTGAGTTCGTTGATCCAACTC | 0.596 | 0.237 | -0.394 | -0.0256 | -1.28 | 0.596 | -0.321 | 0.146 | -0.237 | 0.19 | 1.27 | 1.51 | -0.265 | -0.637 | -0.679 | 5.28 | 2.22 | 0.594 | -0.779 | 1.04
8 | TCTAGCAGGCCAGATGGTCACTCAAGAGGTACGG | -1.05 | -0.551 | -0.782 | -1.05 | -1.42 | -0.0486 | 0.594 | 0.971 | 1.81 | 1.28 | 0.614 | -0.0638 | -0.764 | -0.948 | -0.88 | -0.46 | -0.899 | -0.205 | -1.39 | 0.242
9 | CGAACGACGGCATGAGTTGATAGCAAATGCCGAT | -0.791 | -1.12 | -0.686 | -1.11 | -1.32 | -1.22 | 0.598 | -0.893 | -0.557 | -0.878 | -1.05 | -1.08 | -1.17 | -0.517 | -0.497 | -0.722 | -0.155 | -0.909 | -0.629 | -1.05
10 | ACTATTAGTTGACTTAGGGCAACCGTTACGACGC | 0.212 | 0.547 | 0.268 | 0.434 | 0.514 | 0.372 | 0.776 | 0.417 | 0.154 | 0.461 | 0.596 | 0.527 | 1.12 | 0.546 | 0.51 | 0.554 | 0.502 | 0.863 | 0.271 | 0.949
11 | CAGCCTAGGTCAGGGCCAGTATTGGAGGAACGTT | 1.65 | 0.996 | -0.403 | 0.567 | -1.11 | 2.03 | 0.396 | 0.87 | -0.497 | 0.402 | 1.37 | 1.29 | -1.49 | -1.57 | 0.568 | 0.0346 | -0.593 | 1.02 | -0.698 | 3.35
12 | ACAGACAGGTGAGTGAAGTTAACTCAGCTGGACG | -0.59 | -0.611 | -0.779 | -0.663 | -0.63 | -0.341 | 0.529 | -0.616 | -0.371 | -0.832 | 0.505 | 0.404 | -0.391 | -0.406 | -0.447 | -0.325 | -0.705 | -0.744 | -0.259 | 0.258
13 | GATACAGGGTAAGCTAGAGGCCAGAGTATGGAAA | -0.252 | -0.448 | -0.407 | -0.76 | -1.15 | -0.293 | 0.319 | -0.0379 | -0.0812 | -0.0554 | 0.227 | 0.424 | -0.118 | -0.173 | -0.435 | -0.38 | -0.17 | -0.0414 | -0.543 | 0.634
14 | CCTGACGGGTCACTCCAGGTTATAGCATCGGAGT | 3.43 | 7.46 | 1.51 | 4.58 | -0.132 | 3.79 | 1.84 | 2.43 | 0.306 | 1.44 | 1.01 | 2.14 | -0.43 | -0.483 | 1.81 | 4.64 | 0.176 | 3.34 | -0.12 | 3.31
15 | GCTAGTTGGTCAGTAAAAGGTCACACAGCGGTCG | 3.2 | 4.47 | 4.65 | 4.17 | 0.715 | 4.62 | 2.84 | 4.58 | 2.15 | 4.37 | 1.19 | 2.6 | -0.374 | -0.109 | 8.6 | 5.42 | 1.17 | 6.43 | 4.55 | 4.32
